Assay outcomes (PubChem BioAssay)
Sampled rows, rich in hits. Any-hit rate of the full collection: about 1.6%.
NLRP3 yeast inh = blocks the NALP3 inflammasome reconstituted in yeast; Yeast reconstituted NLRP3/ASC/caspase-1, beta-gal luminescence, 24 h; inhibition, % at 10 µM; hit rate 0.39% among 330,000; AID 2825;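 active = inhibition of 50% or more; inactive = inhibition below 50%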;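 also: plate controls were induced DMSO wells for no effect and uninduced yeast grown without galactose for full effect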
NALP1 yeast inh = blocks the NALP1 inflammasome reconstituted in yeast; hit rate 0.61% among 280,000; S. cerevisiae NALP1/ASC/caspase-1 growth, X-gal OD620, 72 h; inhibition, % at 10 µM; in the data active = inhibition mostly above about 24%, no sharp cut-off; inactive = mostly below about 32%
PERK inh = inhibitors of human PERK kinase. inhibition, % at 5.6 µM. AID 1416. hit rate 0.17% among 220,000. CHO PERK-DD fusion, SEAP luminescence translation reporter. Q9NZJ5;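 active = inhibition above the mean inhibition of all tested compounds plus 3 SD, set separately per screening campaign, cut at about 2.9% in these data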;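 also: PERK kinase domain activated by AP20187 dimerizer at 100 nM; 0% = DMSO with dimerizer and 100% = rapamycin at 8.4 µM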
CR mimetic SO = lowers age-related superoxide in aged yeast cells | S. cerevisiae aged cells, superoxide DHE fluorescence; active compounds read low | superoxide response (% of plate mean), % at 10 µM | hit rate 0.18% among 330,000 | AID 2690;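 active = superoxide response under a set limit, about three screen SD below normal, cut at about 65% in these data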;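 also: yeast aged for seven days with compound at 30 °C before DHE staining; 100% = average MFI of all compound-treated wells on the plate with controls excluded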
V-ATPase pH = regulators of yeast V-ATPase proton transport; S. cerevisiae, pHLuorin cytosolic pH fluorescence; response, % at 10 µM; hit rate 0.37% among 350,000; AID 504577; in the data active = response mostly above about 7.3%, no sharp cut-off; inactive = mostly below about 5.4%; also: actives read high
Rce1 inh = yeast Ras-converting enzyme inhibition. calls only. hit rate 0.27% among 290,000. yeast membranes, quenched prenylated peptide cleavage fluorescence;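 active = fall in fluorescence gain of 50% or more versus controls, with final raw signal at or below 3038400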;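 also: plate controls were neutral control wells for no effect and wells lacking membranes for full effect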
Target sequence (Q03530 whole entry, looked up): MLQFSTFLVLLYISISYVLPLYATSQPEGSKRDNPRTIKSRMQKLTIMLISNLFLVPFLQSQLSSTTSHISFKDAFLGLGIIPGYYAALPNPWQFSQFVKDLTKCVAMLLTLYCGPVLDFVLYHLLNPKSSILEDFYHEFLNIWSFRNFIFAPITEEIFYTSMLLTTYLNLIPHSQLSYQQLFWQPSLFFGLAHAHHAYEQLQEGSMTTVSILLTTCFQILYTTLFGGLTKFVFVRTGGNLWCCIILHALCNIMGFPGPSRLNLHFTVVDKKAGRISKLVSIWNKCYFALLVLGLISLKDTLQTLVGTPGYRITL
An asterisk follows results filed as active; i = inactive; nt = no result given; + = active, no number.

SMILES | NLRP3 yeast inh | NALP1 yeast inh | PERK inh | CR mimetic SO | V-ATPase pH | Rce1 inh
CC(C)C(=O)NNc1ccc(C(F)(F)F)cn1 | -3 | 2 | 3.6* | 100 | -2 | i
Cc1ccc(C)c(S(=O)(=O)N2CCN(c3ncccn3)CC2)c1 | 43 | 34* | 0 | 88 | -1 | i
N#C/C(=C/C1=C(N2CCOCC2)C(=C/c2ccc(Cl)cc2Cl)/CC1)C(=O)Nc1ccccc1F | nt | nt | nt | nt | 2 | nt
Cc1cc(C)c2c(N)c(C(=O)NN)sc2n1 | -4 | 3 | -1 | 109 | 4 | i
CCN(CC)C(=S)SCC(=O)c1ccccc1 | 29 | 9 | 0 | 95 | -5 | i
CCCNCc1cc(Cl)c(OCC)c(Cl)c1 | 6 | -47 | 1 | 87 | 2 | i
O=C(O)Cn1nc(-c2ccccc2)oc1=O | -7 | 57 | 3.0* | 96 | -2 | i
CCCCn1c(/C=C/c2ccco2)nc2ccccc21 | 8 | 55* | 1 | 107 | 0 | i
COC(=O)c1ccccc1NC(=O)NCc1cccnc1 | 25 | 10 | 1 | 97 | 0 | +
Cc1ccc2c(c1)CCO[C@@]21O[C@H](CCO)C[C@H](O)[C@H]1O | nt | nt | nt | nt | -2 | nt
COc1ccccc1C#CC1=CC(=O)CC(C)(C)C1 | nt | nt | nt | nt | -1 | nt
S=c1nc[nH]c2c1cnn2-c1ccccc1 | 25 | 1 | 1 | 87 | 0 | +
Cc1cc(NC(=O)COC(=O)C2CC(=O)N(c3ccccc3)C2)no1 (stereo unspecified) | 20 | 22 | nt | 101 | 1 | nt
CN(CC1CCCN(CCc2ccccc2F)C1)C(=O)c1cc2ccccc2o1 (stereo unspecified) | nt | nt | nt | nt | -3 | nt
CCOc1ccc(C(=O)Nn2cnnc2)cc1 | 6 | 33* | 1 | 115 | 0 | i
CCN(C(=O)COc1ccccc1)c1nnc(-c2cccnc2)s1 | 21 | 7 | -1 | 83 | 26* | i
CC(=O)Nc1nc(CC(C)C)cc2c1c(=O)oc1ccccc12 | -7 | 28* | 1 | 104 | 1 | i
Nc1ncnc(Nc2ccc(F)cc2)n1 | -3 | 16 | 0 | 102 | -2 | i
COc1cc(CC(=O)C(=O)O)oc(=O)c1 | nt | nt | nt | nt | -1 | nt
C=CC[C@@H](CC(=O)N(CCO)Cc1ccccc1)C(=O)NC[C@H](OC(=O)[C@@H](CC=C)Cc1ccc(F)cc1)c1ccccc1 | 7 | nt | nt | 90 | 0 | nt
COCC(=O)N(C)C[C@H]1Oc2cc(C#Cc3cccnc3)ccc2S(=O)(=O)N([C@H](C)CO)C[C@H]1C | nt | nt | nt | nt | -2 | nt
CCCNC(=O)N(C)C[C@@H]1Oc2cc(C#CC(C)(C)O)ccc2S(=O)(=O)N([C@H](C)CO)C[C@H]1C | nt | nt | nt | nt | 0 | nt
CSc1ccccc1C(=O)N1CCc2ccc(NC(=O)c3ccccn3)cc2C1 | nt | nt | nt | nt | 0 | nt
CCOc1nc(CC(C)C)c2c(c1C#N)CC(C)(C)OC2 | -12 | -9 | 1 | 103 | 20* | i
O=c1c(Cl)c(O)ccn1C1OC(CO)C(O)C1O (stereo unspecified) | nt | nt | nt | nt | -2 | nt
SMILES | NLRP3 yeast inh | NALP1 yeast inh | PERK inh | CR mimetic SO | V-ATPase pH | Rce1 inh
CC(C)N1CCN(Cc2ccc(Oc3ncccn3)cc2)CC1CCO (stereo unspecified) | -12 | 3 | 1 | 92 | 2 | +
CCCc1c(C(=O)N/N=C/c2ccoc2)nnn1-c1nonc1N | nt | nt | nt | nt | -2 | nt
Cc1[nH]nc2c1C(c1ccc(F)cc1)C1=C(CC(C)(C)CC1=O)N2 (stereo unspecified) | -2 | -17 | -1 | 106 | 0 | +
C=CCSc1nc2ccccc2c(=O)[nH]1 | -31 | -20 | 3.0* | 98 | 1 | i
Cc1ccc(-c2ccc(/C=N/NC(=O)c3ccccc3O)o2)cc1 | 1 | 20 | 3.1* | 100 | nt | i
O=C1c2ccccc2C(Nc2cccnc2)N1Cc1ccccc1 (stereo unspecified) | 4 | 19 | 0 | 88 | 2 | i
CCOC(=O)C(C)N1c2cccc3cccc(c23)S1(=O)=O (stereo unspecified) | nt | nt | nt | nt | 1 | nt
CCCc1nn(C)c(C(=O)Nc2cccc(C)c2)c1Cl | 28 | 46* | 0 | 92 | 0 | i
